# Assay results published in PubChem BioAssay (Tox21).
# Several values for one entry are separate records, joined by “and”; a condition that tells them apart may be missing. Equal values may be shown once. Records with an inconclusive call do not appear. Unmarked numbers belong to inactive results. Activity calls are given as the source filed them. The call rests on the fitted dose curve; in most records, active means well fitted cell-killing curve with a large enough effect in the repeat runs; inconclusive means weak or mixed curves, or effect the other way; inactive means flat fitted curve, though single readings scatter.
# Assay: qHTS assay to identify small molecule antagonists of the estrogen receptor alpha (ER-alpha) signaling pathway using the BG1 cell line in the presence of 0.1 nM 17-beta-estradiol - cell viability counter screen (AID 1259241); further: nearly all actives have a fitted effect of over 40% in size
# Conditions: VM7Luc4E2 (BG1) viability, CellTiter-Fluor protease, 22 h, 0.1 nM estradiol agonist added; series mostly up to 92.4 µM; activity change, negative = cytotoxicity: at the top concentration
# Excerpt: National Center for Advancing Translational Sciences [NCATS]
# NIH Chemical Genomics Center [NCGC]
# U.S. Environmental Protection Agency [EPA]
# National Institutes of Environmental Health Sciences [NIEHS]
# National Toxicology Program [NTP]
# U.S. Food and Drug Administration [FDA]
# Estrogen receptor (ER), a member of the nuclear hormone receptor plays an important role in development, metabolic homeostasis and reproduction. Two subtypes of ER, ER-alpha and ER-beta, have similar expression patterns with some uniqueness in both types. Endocrine disrupting chemicals (EDCs) and their interactions with steroid hormone receptors like ER causes disruption of normal endocrine function. Therefore, it is important to understand the effect of environmental chemicals in ER signaling pathway. For identifying ER antagonists, VM7Luc4E2 cell line was used to screen against Tox21 compound libraries.
# VM7Luc4E2 cell line (provided by Denison MS, University of California) endogenously express full-length ER-alpha and is stably transfected with a plasmid containing four estrogen responsive elements (ERE) upstream of a luciferase reporter gene. The current screening for identification of ER-alpha inhibitors against Tox21 compound libraries used lower concentration (0.1 nM) of 17beta-Estradiol as a stimulator. The cytotoxicity of the Tox21 compound libraries against VM7Luc4E2 cell line was tested by measuring live-cell protease activity using CellTiter-Fluor assay in the same wells.
# Tox21 Assay Protocol Summary:
# VM7Luc4E2 cells were cultured in phenol red free assay medium containing 10% charcoal stripped FBS for 5 days prior to the assay. The cells were dispensed at 4,000 cells/well in 4 uL of assay medium into white wall/solid-bottom 1536-well plates (Corning Life Sciences, Corning, NY) using a Multidrop Combi (ThermoFisher Scientific, Waltham, MA) dispenser. After the assay plates were incubated at 37C and 5% CO2 for 24 hr, 23 nL of compounds dissolved in DMSO, positive controls or DMSO only was transferred to the assay plates by a Pintool station (Kalypsys, San Diego, CA). The transfer of compounds was followed by the addition of 1 uL of 0.1 nM (final concentration) agonist (17beta-Estradiol)/assay medium using a Flying Reagent Dispenser (FRD, Aurora Discovery, San Diego, CA). The plates were incubated at 37C and 5% CO2 for 22 hr. For cytotoxicity assay, 1 uL of CellTiter-Fluor reagent (Promega Corporation, Madison, WI) was added to each well using the FRD and after 30 min incubation at 37C and 5% CO2, The fluorescence intensity was measured using ViewLux plate reader (PerkinElmer, Shelton, CT).
# On the % scale 0 is the no-effect control and ±100 the full control effect; potency means the concentration at half of the fitted maximal effect.
SMILES,Potency,"activity change, negative = cytotoxicity"
O=C(OCc1ccccc1)c1ccc(O)cc1,inactive,–
CCN(CC)C(=O)Nc1ccc(OCC(O)CNC(C)(C)C)c(C(C)=O)c1 (stereo not given),–,1.56% [at 42.5 µM]
Cc1cc(OCCOCC[N+](C)(C)Cc2ccccc2)ccc1C(C)(C)CC(C)(C)C,–,-12.2% [at 42.5 µM]
CCC(CO)(CO)COCC(CC)(CO)CO,–,4.85%
Cc1cccc(O)c1C,inactive,–
CNC1(C)C2CCC(C2)C1(C)C (stereo not given),–,-9.4% [at 42.5 µM]
Cc1ccnc2c1NC(=O)c1cccnc1N2C1CC1,inactive,–
CC1COc2c(N3CCN(C)CC3)c(F)cc3c(=O)c(C(=O)O)cn1c23 (stereo not given),–,-1.25% [at 42.5 µM]
C=C(C)C1CC=C(C)C(OC(C)=O)C1 (stereo not given),inactive,–
CCCNC(C)C(=O)Nc1ccccc1C (stereo not given),–,1.06% [at 42.5 µM]
CC(C)(c1ccccc1)c1ccc(Nc2ccc(C(C)(C)c3ccccc3)cc2)cc1,inactive,–
CC(=O)OCC1=C(C(=O)O)N2C(=O)[C@@H](NC(=O)Cc3cccs3)[C@H]2SC1,–,-3.71% [at 42.5 µM]
CCn1c2ccccc2c2cc(N)ccc21,inactive,–
CCC(C)(Oc1ccc(C2(c3ccc(OC(C)(CC)C(=O)O)cc3)CCCCC2)cc1)C(=O)O (stereo not given),–,-3.27% [at 42.5 µM]
Cc1cc(Cc2cc(C)cc(C(C)(C)C)c2O)c(O)c(C(C)(C)C)c1,–,-21.7%
c1cc(C(c2ccc(OCC3CO3)cc2)C(c2ccc(OCC3CO3)cc2)c2ccc(OCC3CO3)cc2)ccc1OCC1CO1 (stereo not given),inactive,–
Oc1c(Cl)cc(Cl)cc1Sc1cc(Cl)cc(Cl)c1O,inactive,–
CCCCC/C=C/CC1CC(=O)OC1=O (stereo not given),–,0.256%
CCN1CCCC1CNC(=O)c1cc(S(=O)(=O)CC)c(N)cc1OC (stereo not given),–,4.82% [at 42.5 µM]
COc1cc(C(=S)N2CCOCC2)ccc1O,–,-6.48% [at 42.5 µM]

SMILES,Potency,"activity change, negative = cytotoxicity"
CCC[C@H](N[C@@H](C)C(=O)N1[C@H](C(=O)O)C[C@@H]2CCCC[C@@H]21)C(=O)OCC,inactive,–
CCN(CC)CCOc1ccc(/C(=C(\Cl)c2ccccc2)c2ccccc2)cc1,inactive,–
CCCCCC(=O)O[C@]1(C(C)=O)CC[C@H]2[C@@H]3CCC4=CC(=O)CC[C@]4(C)[C@H]3CC[C@@]21C,inactive,–
CC(C)(C)NCC(O)COc1ccccc1OCC1CCCO1 (stereo not given),–,0.398% [at 42.5 µM]
CCCCCCCCCCCC[N+](C)(C)C,inactive,–
O=C(O)CCc1ccccc1,–,2.36%
C=CS(=O)(=O)O,–,-8.07%
CCCCCCCCCCCCCCCCCl,–,9.43% [at 19 µM]
CCc1cc(C(C)(C)C)c(O)c(C(C)(C)C)c1,inactive,–
CC(=O)C1=C(C)[C@@H]2C[C@@]3(C1)[C@H](C)CC[C@H]3C2(C)C,inactive,–
O=C1NCC2(CCN(CCc3ccccc3)CC2)O1,–,3.95% [at 42.5 µM]
CC(=O)OCCOCCOCCOC(C)=O,inactive,–
CC(C)C(=O)c1c(C(C)C)nn2ccccc12,–,1.87% [at 42.5 µM]
CCC(=O)/C=C/C1C(C)=CCCC1(C)C (stereo not given),inactive,–
CN(C)c1ccc(C(=C2C=CC(=[N+](C)C)C=C2)c2ccccc2)cc1,30.6 µM (active) and 15 µM (active),–
CN(C)c1ccc2nc3ccc(=[N+](C)C)cc-3sc2c1,26.2 µM (active) and 27.3 µM (active) and 29.8 µM (active),–
Cc1occc(=O)c1OC(=O)C(C)C,–,2.08%
COc1ccc(COC(C)=O)cc1,inactive,–
Cc1cc(C(C)(C)C)c(O)c(C(C)(C)C)c1,inactive,–
C#CC(C)(CC)OC(=O)c1ccccc1C(=O)O (stereo not given),–,-7.03% [at 42.5 µM]
